# Measurements taken from PubChem BioAssay (NCI).
# About 83,000 compounds went through this panel and 20% of them were active in at least one assay; those are over-represented in the sample as a whole.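 Each cell line was grown in a 96-well plate and treated with one concentration of compound for 48 hours. Values below 10 were considered active.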 A number with no mark means an inactive call. Calls of active or inactive are those of the source.
# Legend:
# Assay in all cases: NCI-60 one-dose screen, 48 h (100 = growth as untreated, 0 = no growth, -100 = all killed)
# Conditions in all cases: 10 µM unless noted
# HCT-15 colon = system: HCT-15 colon
# HT29 colon = system: HT29 colon
# SNB-75 CNS = system: SNB-75 CNS
# SNB-19 CNS = system: SNB-19 CNS
# U251 CNS = system: U251 CNS
# PC-3 prostate = system: PC-3 prostate
# SK-MEL-5 melanoma = system: SK-MEL-5 melanoma
# UACC-62 melanoma = system: UACC-62 melanoma
# LOX IMVI melanoma = system: LOX IMVI melanoma
# SK-MEL-28 melanoma = system: SK-MEL-28 melanoma
# SK-MEL-2 melanoma = system: SK-MEL-2 melanoma
# EKVX NSCLC = system: EKVX NSCLC
# SN12C renal = system: SN12C renal
# UO-31 renal = system: UO-31 renal
# TK-10 renal = system: TK-10 renal
# ACHN renal = system: ACHN renal
# CAKI-1 renal = system: CAKI-1 renal
# A498 renal = system: A498 renal
# MOLT-4 leukemia = system: MOLT-4 leukemia
# CCRF-CEM leukemia = system: CCRF-CEM leukemia
Compound,growth (HCT-15 colon),growth (HT29 colon),growth (SNB-75 CNS),growth (SNB-19 CNS),growth (U251 CNS),growth (PC-3 prostate),growth (SK-MEL-5 melanoma),growth (UACC-62 melanoma),growth (LOX IMVI melanoma),growth (SK-MEL-28 melanoma),growth (SK-MEL-2 melanoma),growth (EKVX NSCLC),growth (SN12C renal),growth (UO-31 renal),growth (TK-10 renal),growth (ACHN renal),growth (CAKI-1 renal),growth (A498 renal),growth (MOLT-4 leukemia),growth (CCRF-CEM leukemia)
CCN1C(=S)N(CC)C2Nn3c(s/c(=C4\C(=O)N(C)c5ccccc54)c3=O)=NC21 (stereo not given),35.5%,14.9%,-1.67% (active),70.6%,51.4%,38.6%,19.6%,48.4%,49.2%,59.6%,70.4%,54.6%,51.3%,37.2%,96.9%,52.5%,30.8%,-8.5% (active),61.8%,
COc1ccc(/C=c2\sc3n(c2=O)C2C(NN=3)N(C)C(=O)N2C)cc1 (stereo not given),28.5%,8.76% (active),-20.5% (active),33.9%,29.3%,25.4%,6.02% (active),41.9%,44.3%,54.7%,39.6%,56.7%,42.3%,46.4%,54.8%,45%,31.5%,-21.3% (active),26.5%,
O=S(=O)(NCCCNc1cc(-c2cn(-c3ccccc3)nc2-c2cccc(O)c2)ccn1)c1cccc(F)c1,9.95% (active),8.11% (active),49.5%,81.6%,40.1%,15.5%,20%,50.5%,13.7%,44.3%,66.3%,39%,65.9%,35.6%,58.9%,43.7%,41%,46.6%,31%,36.3%
CCCCCCCCCN1C(=O)/C(=c2\sc3n(c2=O)C2C(NN=3)N(CC)C(=O)N2CC)c2ccccc21 (stereo not given),73%,7.96% (active),-14.4% (active),39.7%,25.1%,34.3%,72.9%,23.7%,19.4%,41.3%,76.2%,69.1%,66.3%,53.4%,71.1%,59%,34.8%,18.8%,99.7%,
N#CC1=C(N)n2nc(-c3ccncc3)nc2NC1c1cccc2ccccc12 (stereo not given),90.4%,97.8%,67.6%,92.8%,86.7%,76%,88.6%,72.4%,79%,106%,96.3%,71.7%,96.6%,58.1%,103%,95.2%,69%,89.8%,86.4%,87.7%
CCN1C(=O)N(CC)C2C1NN=c1s/c(=C\c3ccccn3)c(=O)n12 (stereo not given),33.5%,6.69% (active),-24.4% (active),34.1%,28.3%,24.4%,5.18% (active),39.8%,42.6%,57.3%,39.9%,61.7%,40.7%,43.8%,51.2%,43.4%,30.2%,-29.2% (active),42.5%,
Cc1oc2nc[nH]c(=O)c2c1C(=O)/C=C/c1ccc(Cl)cc1Cl,50.6%,30.4%,44.6%,84%,85.1%,59.2%,81.6%,53.5%,52.2%,89.1%,91.3%,117%,67%,67.6%,123%,66.4%,46.1%,94.3%,86.8%,
CC/C=C\C/C=C\C[C@H](O)C/C=C1/C(=O)C=C[C@H]1C/C=C\CCC(=O)OC,-13.3% [8.25 µM] (active),2.84% [8.25 µM] (active),75.2% [8.25 µM],62.4% [8.25 µM],15% [8.25 µM],20.1% [8.25 µM],24.5% [8.25 µM],4.47% [8.25 µM] (active),-71.8% [8.25 µM] (active),22.5% [8.25 µM],65.6% [8.25 µM],39% [8.25 µM],1.16% [8.25 µM] (active),48.1% [8.25 µM],58.7% [8.25 µM],26.9% [8.25 µM],55.3% [8.25 µM],107% [8.25 µM],32.7% [8.25 µM],-1.3% [8.25 µM] (active)
